# Results reported in ChEMBL document CHEMBL1157539, “Thousands of chemical starting points for antimalarial lead identification” (Nature, 2010).
# Experiments:
# Type in all cases: functional
# [1] = system: Plasmodium falciparum; experiment: GSK_TCMDC: Inhibition of Plasmodium falciparum 3D7 in whole red blood cells, using parasite LDH activity as an index of growth. Test compounds present at 2uM
# [2] = system: Plasmodium falciparum; experiment: GSK_TCMDC: Inhibition of Plasmodium falciparum Dd2 in whole red blood cells, using parasite LDH activity as an index of growth. Test compounds present at 2uM
# [3] = system: HepG2; experiment: GSK_TCMDC: Percent inhibition of human HepG2 cell line. Test compounds present at 10uM.
SMILES,Inhibition [1] [%],Inhibition [2] [%],Inhibition [3] [%]
C#Cc1cccc(NC(=O)[C@H](CC2CCCCC2)Nc2ccc(C#N)c3ccccc23)c1.O=C(O)C(F)(F)F,100,99,48
Br.CC1(C)NC(N)=NC(=N)N1OCCc1ccc(N)cc1,93,95,65
O=C(NCc1cccc2ccccc12)C(c1cc2ccccc2o1)N1CCN(C(c2ccccc2)c2ccccc2)CC1 (configuration not stated),99,90,0
CC(C)Oc1cc2c(cc1NS(=O)(=O)c1ccc(-c3cccs3)cc1)CCN(C)CC2.Cl,88,9,9
Cc1cc2c(cc1C(F)(F)F)N(C(=O)Nc1cccc(C(=O)NC3CCN(Cc4ccccc4)CC3)c1)CC2,91,0,19
Cn1c(NC(=O)C2CCCN(C(=O)c3ccc(O)c(-c4ccc(Cl)c(Cl)c4)c3)C2)nc2ccccc21 (configuration not stated),98,99,0
Cc1cccc2nc(-c3ccc(-c4ccc(CNCCc5ccncc5)cc4)cc3)[nH]c12.O=C(O)C(F)(F)F,100,98,34
CS(=O)(=O)c1ccc(Nc2ncc(-c3ccc(S(C)(=O)=O)cc3)c(OCC(F)(F)F)n2)cc1,97,98,0
CCCOc1ccc(CCNCCCCNCCc2ccc(OCCC)c3ccccc23)c2ccccc12.CS(=O)(=O)O,93,52,100
CCN(CC)CC(O)c1cc(-c2ccc(C)cc2)nc2c(C)cc(C)cc12.Cl (configuration not stated),100,99,3
COc1ccc(-c2ccc(NC(=O)c3cccc(Cl)c3)c(F)c2)cc1CNC(C)C.O=C(O)C(F)(F)F,93,14,19
CCn1c2ccccc2c2cc(Cc3cnc(N)nc3N)ccc21.Cl,94,0,28
CNCCNCc1cccc(-c2cccc(-c3nc4cc(C(F)(F)F)ccc4[nH]3)c2)c1.O=C(O)C(F)(F)F,100,97,22
COc1cccc(Nc2c(C(N)=O)cnc3ccc(-c4ccccc4)cc23)c1,98,99,2
CC(=O)c1ccc(NC(=O)Nc2ccc3nccc(N4CCN(C)CC4)c3c2)cc1,100,93,2
COc1cc2nc(N3CCC(CNC(=O)c4ccc(-c5ccc(C(=O)N(C)C)cc5)cc4)CC3)nc(N)c2cc1OC,100,89,20
Cc1[nH]c(C)c(-c2ccc(-c3ccc4c(c3)OCO4)nc2)c(=O)c1Br,96,96,0
N#Cc1cccc(CN2CCCN(Cc3cccc(C(=O)Nc4ccc(Cl)cc4)c3)CC2)c1.O=C(O)C(F)(F)F,82,9,46
COc1cccc(C(=O)NCCc2cccc(Cl)c2)c1Oc1ccccc1,97,90,28
CC(=O)Nc1cccc(Nc2nccc(Nc3ccc(Oc4ccccc4)cc3)n2)c1.Cl,100,99,15

SMILES,Inhibition [1] [%],Inhibition [2] [%],Inhibition [3] [%]
CC(Oc1c(C2CCN(CCCCNC(=O)c3ccc(-c4ccc(Cl)cc4)cc3)CC2)ccc2c1CCCC2)C(N)=O (configuration not stated),99,16,100
O=C(Cn1c2ccccc2c(=O)c2ccc(Cl)cc21)Nc1ccc(C(F)(F)F)cc1,99,100,30
COCCN(CCOC)c1ncc(-c2ccsc2)c(-c2nc(C)c(C)s2)n1,96,63,1
NC1CCCN(Cc2cccc(-c3ccc(-c4nc5ccccc5[nH]4)s3)c2)C1.O=C(O)C(F)(F)F (configuration not stated),98,88,21
Br.CCCc1cc(C)ccc1OCCCON1C(N)=NC(N)=NC1(C)C,97,97,64
CON=C1CCC(Cn2ccnc2)(c2ccc(Cl)cc2Cl)CC1 (configuration not stated),100,56,7
CS(=O)(=O)c1cccc(-c2cnc(N)c3cc(-c4cccc(F)c4)ccc23)c1,97,13,45
Cc1nc2nc(N)nc(N)c2c(C)c1Cc1cccc(C#N)c1.Cl,97,1,64
COc1ccc(CN(C)CCCc2ccc(NC(=O)c3cccc4c(O)c5ccccc5nc34)cc2)cc1OC,99,54,77
O=C1Nc2ccc3ncccc3c2/C1=C/Nc1ccc(Cn2ccnc2)cc1,100,85,33
Nc1nc(N)c2c(ccc3nn(C4CCCC4)cc32)n1,97,3,44
CCN1CCC(N(Cc2ccc(-c3ccc(C(F)(F)F)cc3)cc2)C(=O)Cn2c(SCc3cccc(F)c3F)cc(=O)c3ccccc32)C1.O=C(O)C(O)C(O)C(=O)O (configuration not stated),90,91,42
COc1cc2c(cc1OC)CN(CCCCc1ccc(NC(=O)c3cc(Cl)cc(Cl)c3)cc1)CC2,95,4,21
Cc1cc(C(=O)Nc2ccc(-c3nc4ccccc4[nH]3)cc2)ccc1[N+](=O)[O-],100,47,55
COc1ccc2c(=NN=CC=Cc3ccccc3)cc(C)[nH]c2c1,99,56,18
CCN(CC)CCCN(CCCN(CC)CC)c1cc(C)nc(Nc2ccc3cc(Br)ccc3c2)n1.Cl,100,73,12
CN1CCC(NCc2ccc(-c3cccc(-c4nc5ccccc5[nH]4)c3)cc2)CC1.O=C(O)C(F)(F)F,100,96,50
CCN(CC)CCCCOc1ccc2c(c1)C(=O)c1cc(OCCCCN(CC)CC)ccc1-2.Cl,100,44,24
[O-][s+]1nc(NCCCN(Cc2cccs2)c2ccccn2)c(NCc2ccccc2)n1 (configuration not stated),92,25,10
OC1CCN(c2cc(-c3ccccn3)nc(-c3ccccn3)n2)CC1,83,97,43

SMILES,Inhibition [1] [%],Inhibition [2] [%],Inhibition [3] [%]
N#Cc1ccc(N[C@@H](CC2CCCCC2)C(=O)Nc2ccc(-c3ccccc3)cc2)c2ccccc12.O=C(O)C(F)(F)F,100,99,34
Oc1ccc(-c2nc3c4cc(I)ccc4c4ccc(I)cc4c3[nH]2)cc1,98,51,0
CCC[C@@H]1CCN[C@H]([C@H](O)c2ccnc3ccc(OC)cc23)C1.Cl,99,69,0
Cn1cncc1C(=O)Nc1cccc(-c2csc(-c3nc4ccccc4[nH]3)c2)c1,100,64,15
CCCNCc1ccc(-c2ccc(CN(C(=O)c3nn(-c4ccccc4)nc3C)C3CCOCC3)cc2)nc1.O=C(O)C(F)(F)F,98,0,14
Fc1ccc(Nc2ccnc3cc(-c4cccc(CN5CCCCC5)c4)ccc23)c(Cl)c1,91,58,3
COc1cc(CN=C(S)NN=C(C)c2ccccn2)cc(OC)c1OC,99,92,45
O=C(NC1CC1)c1ccc(N2CCN(Cc3ccc(Cl)cc3)CC2)nc1.O=C(O)C(F)(F)F,84,81,16
O=C(Nc1cccc(-c2nn3ncccc3c2-c2ccnc(Nc3ccc(N4CCOCC4)cc3)n2)c1)c1c(F)cccc1F,100,75,75
Cc1ccoc1C(=O)Nc1ccc(-c2cccc(-c3nc4cccc(C)c4[nH]3)c2)cc1,95,69,15
COc1ccc(-c2ccc(NC(=O)c3cccc(Cl)c3)cc2)cc1CN1CCC(O)CC1.O=C(O)C(F)(F)F,100,12,15
CC(=O)Nc1nc(C(=O)Nc2cccc(-c3cccc(-c4nc5ccccc5[nH]4)c3)c2)cs1,100,82,31
COc1ccc2cc(-c3nc(-c4c(Cl)cccc4Cl)[nH]c3-c3ccnc(NCCC4CCCN4C)c3)ccc2c1.O=C(O)C(F)(F)F (configuration not stated),100,82,11
CN1CCC(C(=O)N(Cc2ccc(-c3ccc(CNCCc4ccccc4)cn3)cc2)C2Cc3ccccc3C2)CC1.O=C(O)C(F)(F)F,88,97,65
COc1ccc(CNC2CCN(C)CC2)cc1-c1ccc(S(=O)(=O)NCCc2ccccn2)c(F)c1.O=C(O)C(F)(F)F,100,55,3
COc1ccccc1CNc1ncc(-c2ccsc2)c(-c2nccs2)n1,91,84,14
COc1cccc(NC(=O)NC2CCN(c3ccnc(Nc4cc(OC)c(OC)c(OC)c4)n3)C2)c1 (configuration not stated),95,57,8
COc1cc2nc(-c3ccccc3)nc(N3CCN(CC(=O)N4CCCC4)CC3)c2cc1OC,84,70,7
COc1ccc(CN2CCC(Oc3cccc(NC(=O)c4ccc(C(F)(F)F)cc4)c3)CC2)cc1.O=C(O)C(F)(F)F,95,20,35
